Assay results: PubChem BioAssay AID1276 (Columbia University Molecular Screening Center, 2008)
The campaign covered roughly 190,000 compounds. About 2,000 (1.1%) were called active. This is one part of a sample in which actives are shown more often than they occur. A number with no mark means an inactive call.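 The calls were made as follows: active = activation above a set limit, based on mean plus 3 SD of controls (cut at about 140% in these data); inconclusive = one replicate above the limit, the other below; inactive = the rest.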

Experiment: APP 5'UTR reporter signal increase – luciferase, SH-SY5Y cells, primary screen (AID 1276)
Conditions: SH-SY5Y APP 5'UTR luciferase reporter, luminescence; at 2 µM; hits give high values; zero percent = DMSO vehicle wells

SMILES	activation
O=[N+]([O-])c1cccc(Nc2c3ccccc3nc3ccccc23)c1	-0.09%
Cc1cccc(NC(=O)c2nnn(-c3cccc(C(F)(F)F)c3)c2N)c1	27.1%
CCOc1ncccc1C(=O)OCc1cn2cc(Cl)ccc2n1	-0.86%
COC(=O)CN1C(=O)N/C(=C/c2ccc(OC)c(C)c2OC)C1=O	-21.7%
CC(=O)Nc1cccc(-c2csc(Nc3cccc(C)n3)n2)c1	177% (active)
COc1cc(C(=O)Nc2cc(C(F)(F)F)ccc2-n2cncn2)cc(OC)c1OC	0.9%
Fc1ccc2nc(N3CCCCC3)sc2c1	112%
COc1cc(NC(=O)c2cccs2)ccc1NC(=O)c1ccccc1Cl	37.2%
OCC1(Cc2ccccc2)CCN(Cc2cc3ccccc3o2)CC1	-8.13%
COc1ccc(C(=O)NC2CCN(C(=S)Nc3ccccc3)CC2)cc1	-16.7%
CC(C)c1nc(-c2ccccn2)no1	7.91%
O=C(CSc1nc2ccccc2[nH]1)c1cccs1	162% (active)
Cc1ccc(C(=O)OCc2nc(N)nc(Nc3ccccc3C)n2)cc1	-2.39%
CCOC(=O)CCCN1CC(O)=C(c2nc3ccccc3s2)C1=N	-7.28%
O=C(Nc1cccc(O)c1)c1ccc(C(=O)c2ccccc2)o1	155% (active)
Cc1ccc(NC(=S)N2CCN(c3ncccn3)CC2)cc1C	2.51%
CC(=O)n1cc([C@H]2C=C(C(=O)N3CCOCC3)O[C@@H](OCc3ccc(CO)cc3)C2)c2ccccc21	3.91%
CN1CCNC(=O)C1CC(=O)NCCC1=CCCCC1 (centres undefined)	9.01%
CC(NC(=O)Nc1ccc2c(c1)OCO2)c1ccncc1 (centres undefined)	12.1%
COCCSc1nnc(NC(=O)c2cc(OC)c(OC)cc2[N+](=O)[O-])s1	5.07%
C/C(=N/NC(=S)Nc1ccccc1)c1ccc2c(c1)OCO2	11.9%
Clc1ncn(CCOc2ccccc2)c1Cl	-15.2%
O=c1c2c(nc3cc(-c4cccc(Cl)c4)[nH]n13)CCCC2	158% (active)
NNC(=O)c1cnn(-c2ccccc2)c1C(F)(F)F	15.9%
Nc1nc(-c2sc3nc4c(cc3c2N)CCCC4)nc(N2CCOCC2)n1	45.3%

SMILES	activation
Cc1ccc(OCC(=O)Nc2ccc(S(=O)(=O)Nc3ccccn3)cc2)cc1	0.31%
CC(NC(=O)CSc1nc2c(cc1C#N)CN(C)CC2)c1ccccc1 (centres undefined)	1.35%
O=C(O)c1ccc(NC(=O)c2cn(-c3ccccc3)nc2-c2ccc(Cl)cc2)cc1	8.51%
Cc1nc2cc(NC(=O)NCc3ccccc3)ccc2o1	23.1%
COc1ccc(-c2csc(Nc3ccccn3)n2)cc1	205% (active)
CC(=O)n1cc([C@@H]2C=C(C(=O)N3CCN(Cc4ccc5c(c4)OCO5)CC3)O[C@H](OCc3ccc(CO)cc3)C2)c2ccccc21	-22.2%
c1ccc(-c2noc(-c3cccs3)n2)nc1	209% (active)
CCN(CC(=O)Nc1ccc(Cl)c(S(=O)(=O)N(C)C)c1)Cc1nc2ccccc2c(=O)[nH]1	-2.77%
O=C(COc1ccc(S(=O)(=O)N2CCCCC2)cc1)NCc1ccccn1	2.08%
O=C(Nc1ccc(Cl)cn1)c1ccc2c(c1)OCCO2	199% (active)
CCN(CC)CCNC(=O)c1sc2ncn(CC(=O)Nc3ccc(C)c(Cl)c3)c(=O)c2c1C	11.4%
O=C(O)Cc1sc(-c2ccc(C(=O)O)cc2)nc1-c1ccccc1	19.5%
COc1ccc2nc(Nc3nc(-c4ccncc4)cs3)sc2c1	65.1%
CCc1nnc(NC(=O)CCC(=O)O)s1	11.8%
CCOC(=O)CSc1nnc(-c2ccc([N+](=O)[O-])cc2)o1	5.38%
CC(NC(=S)Nc1ccc(OC(F)F)cc1)c1ccc(F)cc1 (centres undefined)	-4.54%
O=C(NCCc1ccccc1)c1ccc(OCCOc2ccccc2)cc1	4.18%
COc1ccc2nc(Nc3nc(-c4cc5ccccc5oc4=O)cs3)sc2c1	33%
CC(=O)Nc1ccc(-c2csc(NC(=O)Nc3ccccc3)n2)cc1	-14.7%
COc1nc(N(C)C)nc(N2CC(=O)N(CCNS(=O)(=O)c3ccc(C)cc3)C2=N)n1	-1.55%
COc1ccc(-n2ncc3c(N4CCCc5ccccc54)ncnc32)cc1	48.9%
COc1cccc(-n2c(=S)[nH]c3c(oc4ccccc43)c2=O)c1	23%
COc1cccc2sc(NNC(=O)c3nc4ccccc4s3)nc12	7.9%
CCCCOc1ccc(C(=O)NCC(=O)OCC(=O)N2CCN(S(=O)(=O)c3ccc(C)cc3C)CC2)cc1	-1.98%
CN1CCCC(OC(=O)COc2ccc(Br)cc2)C1 (centres undefined)	3.06%

SMILES	activation
c1ccc2sc(NN=C3CCCC3)nc2c1	193% (active)
Cc1ccc(-c2cn3cc([N+](=O)[O-])ccc3n2)cc1	120%
Brc1ccc(-c2csc(N/N=C/c3ccc4c(c3)OCO4)n2)cc1	-0.09%
COc1ccc(Sc2nc(-c3ccccc3)ncc2OC)cc1	-14%
CCOc1ccccc1N1CCN(C(=S)Nc2ccc(S(N)(=O)=O)cc2)CC1	11.8%
COc1ccc(N2C(=O)CC(Sc3n[nH]c(-c4ccc(C)cc4)n3)C2=O)cc1 (centres undefined)	14.7%
O=C(O)CCCCc1nc2ccccc2s1	-11.6%
O=C(CC1SCCNC1=O)Nc1ccc(Cl)c(Cl)c1 (centres undefined)	-7.34%
O=C(O)c1ccc(N/N=C/c2cn(-c3ccccc3)nc2-c2cccs2)cc1	140% (active)
CCN1CCC2(CCN(Cc3cn[nH]c3-c3ccc(OC)c(F)c3)C2)C1 (centres undefined)	-14.3%
O=C(c1cccc(C(=O)N2CCc3ccccc32)n1)N1CCc2ccccc21	-32.2%
O=c1cc(N2CCCCC2)c(-c2ccccc2)nn1Cc1cccc(F)c1	-6.8%
CC(C)c1ccc(NC(=O)NC2CCCCC2)cc1	139% (active)
CCn1ccnc1CN(C)Cc1nc(-c2ccc3c(c2)OCO3)no1	14.5%
Cc1cc(NC(=O)CSc2nc3c(cc2C#N)CCCCC3)no1	191% (active)
COc1ccc2oc(-c3cccc(NC(=O)CSc4ccc(Cl)cc4)c3)nc2c1	48.5%
CC(C)(C)CN1CCNC(=O)C1CC(=O)NC1Cc2ccccc2C1 (centres undefined)	-10.9%
O=C(O)Cc1sc(-c2ccccc2)nc1-c1cccs1	2.54%
COc1ccc(-n2nnnc2SCC(=O)Nc2ccccc2)cc1	6.08%
O=C(Nc1cccc(Cl)c1N1CCOCC1)c1ccc2c(c1)OCCO2	12.9%
CN(c1ccc(C(=O)NCCC2=CCCCC2)cc1)S(C)(=O)=O	76%
Cc1ccc(C(=O)OC(C)CN2CCOCC2)cc1 (centres undefined)	-15.7%
COC(=O)CSc1nc(C)c2ccc(OC)cc2n1	0.88%
CN1C(=O)/C(=C\c2ccc(-c3ccccc3)o2)SC1=S	5.23%
CCOc1ccc2nc(Nc3nc4ccc(NC(C)=O)cc4s3)sc2c1	-5.77%

SMILES	activation
CCOCCCNC(=S)N1CCC(NC(=O)C2CCCCC2)CC1	-16.3%
Cc1cc(C)c2nc(NC(=O)c3ccc4c(c3)OCO4)sc2c1	-8.57%
COc1c(C=O)c(CCN(C)C(=O)c2ccc(F)cc2)cc2c1OCO2	0.6%
CCOC(=O)c1ccc(NC2Nc3cc(C)nn3S2)cc1 (centres undefined)	4.66%
Cc1ccc(-c2cc(N)on2)cc1	-4.88%
O=C(CN1CCN(c2ccc(O)cc2)CC1)Nc1cc(S(=O)(=O)N2CCOCC2)ccc1Cl	2.42%
COc1ccccc1NC(=O)c1ccc(C)s1	141% (active)
Cc1ccc(S(=O)(=O)/N=C(/Nc2ccc3[nH]c(=O)[nH]c3c2)c2ccccc2)cc1	-13.5%
O=C(c1cnn(-c2ccc(Cl)cc2)c1)c1ccccc1O	177% (active)
Cc1cc(C)c2nc(NC(=O)C3CCCO3)sc2c1 (centres undefined)	159% (active)
COc1ccc2nc(SCc3ccccc3)nc(C)c2c1	170% (active)
O=C(Nc1nc(-c2cccnc2)cs1)c1ccccc1F	61.5%
S=C(NCc1ccco1)Nc1ccc2c(c1)OCCO2	18.6%
O=C(CN1C(=O)c2cccc3cccc1c23)Nc1ccccc1	-9.88%
O=C(/C=C/c1ccc(OCc2c(F)cccc2Cl)cc1)N1CCOCC1	12.2%
COc1ccc(-c2nnc(SCC(=O)c3cccs3)o2)c(OC)c1	142% (active)
C=CCn1c(CCNC(=O)c2cccs2)n[nH]c1=S	-1.77%
Cn1cnnc1SCC(=O)Nc1ccc(N2CCOCC2)cc1	5.51%
OCC1(CCOc2ccccc2)CCN(Cc2cn[nH]c2-c2ccccc2)CC1	7.79%
COc1ccc(C2=NOC(COC(=O)c3ccc4ccccc4n3)C2)cc1 (centres undefined)	16.6%
COc1ccc(CN(C)C(C)C(=O)NC2CCCc3ccccc32)cc1 (centres undefined)	9.96%
COc1cc(NC(=O)CN(C)S(=O)(=O)c2ccc3nc(C)sc3c2)cc(OC)c1	17.7%
Cc1ccc2cc3cc(C(=O)N4CCCCCC4)oc3nc2c1	167% (active)
O=c1cc(CSc2ccc(Cl)cc2)nc(N2CCOCC2)[nH]1	6.36%
